According to the supplement of paper PMC10121225:
Counter-ions that a name gives are not always drawn.

tested on: hN + hpA co-culture (H1 iNGN2 human neurons + human primary astrocytes); experiment: presynaptic density (SYNAPSIN1 puncta per MAP2 neurite area), Z-score vs DMSO controls; higher = more presynaptic puncta (synapse-promoting); settings: 3 µM; 72 h
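Further: immunostained co-cultures imaged by high-content microscopy, Z-score per plate against mean and SD of 0.1% DMSO wells, compounds added on differentiation day 18, analysed day 21.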

SMILES	presynaptic density (Z-score)
C1=N/C2=N/c3ccc(OCCN4CCCC4)c(c3)COC/C=C/COCc3cccc(c3)C(=C1)N2 [Pacritinib (SB1518)]	-1.08
COc1cccc(C=NCCN=Cc2cccc(OC)c2[O-])c1[O-].[Cl-].[Mn+3]	-0.63
C[C@@H](c1ncncc1F)[C@](O)(Cn1cncn1)c1ccc(F)cc1F	0.265
FC(F)(F)c1ccc(/C=C/c2nc(COc3ccc(CCCCn4ccnn4)cc3)co2)cc1 [Mubritinib (TAK 165)]	-3.36
Cc1ccc(NC(=O)C2(c3ccc4c(c3)OC(F)(F)O4)CC2)nc1-c1cccc(C(=O)O)c1 [VX-809 (Lumacaftor)]	-0.6
Cc1cc(C(N)=O)ccc1-n1c(CCC(=O)O)ccc1-c1ccc(-n2ccnc2)cc1	-0.771
C=C1C(=O)O[C@H]2[C@H]1CC/C(C)=C/CC[C@@]1(C)O[C@@H]21 [(-)-Parthenolide]	-0.888
Cc1nc2c(-c3cnc(N)nc3)nc(N3CCOCC3)nc2n1C(C)C	1.07
Cc1ccc2c(=O)c3cccc(CC(=O)O)c3oc2c1C [DMXAA (Vadimezan)]	-1.15
CN[C@@H](C)C(=O)N[C@H](C(=O)N1CCC[C@H]1C(=O)Nc1snnc1-c1ccccc1)C1CCCCC1	-0.107
O=C(c1ccc(Nc2nccc(-c3cc4ccccc4s3)n2)cc1)N1CCC(N2CCCC2)CC1	0.27
Cc1ccc(S(=O)(=O)OCC(=O)Nc2ccc(C(=O)O)c(O)c2)cc1	-0.554
CC(C)(C)n1nc(-c2ccc(Cl)cc2)c2c(N)ncnc21	0.793
CCOC(=O)NCCCC(=O)NCCc1ccccc1	-0.656
O=C1NC(=O)/C(=C/c2cccc(C(F)(F)F)c2)S1	-1.18
CS(=O)(=O)c1ccc(-c2cnc(N)c(C(=O)Nc3ccccc3)n2)cc1	-0.463
C[C@H]1COC2=C1C(=O)C(=O)c1c2ccc2c1CCCC2(C)C	0.405
O=C1NC(=O)/C(=C/c2ccc(-c3ccc(F)cc3O)o2)S1	0.652
C[C@H](NCc1ccc(OCc2cccc(F)c2)cc1)C(N)=O [Safinamide Mesylate]	-0.055
COc1ccc2c(c1)c(C1=C(c3c[nH]c4ccccc34)C(=O)NC1=O)cn2CCCN(C)C	-0.96

SMILES	presynaptic density (Z-score)
COc1ccccc1N1CCN(CC(O)COc2cccc3ccccc23)CC1 (centres undefined)	-0.464
CC(C)N(CCCNC(=O)Nc1ccc(C(C)(C)C)cc1)C[C@H]1O[C@@H](n2cc(Br)c3c(N)ncnc32)[C@H](O)[C@@H]1O	-0.407
COc1cc(CCc2cc(NC(=O)c3ccc(N4CC(C)NC(C)C4)cc3)n[nH]2)cc(OC)c1 (centres undefined)	-0.132
CCn1c(=O)c2c(nc(/C=C/c3ccc(OC)c(OC)c3)n2C)n(CC)c1=O [Istradefylline]	-0.775
CCOC(=O)c1ccc(N2NC(=O)C(=Cc3ccc([N+](=O)[O-])o3)C2=O)cc1	0.0787
COc1cc2c(cc1OC)[C@@H]1Cc3ccc(OC)c(OC)c3CN1CC2 [Rotundine]	-0.985
CCCc1nc2c(C)cc(-c3nc4ccccc4n3C)cc2n1Cc1ccc(-c2ccccc2C(=O)O)cc1	-0.154
COc1cc2c(cc1O)CC[C@@H]1[C@@H]2CC[C@]2(C)[C@@H](O)CC[C@@H]12 [2-Methoxyestradiol (2-MeOE2)]	-0.808
NC1(Cc2ccc(Cl)cc2)CCN(c2ncnc3[nH]ccc23)CC1	-0.622
CC(C)(C)Cn1c(N)nc2ccc(-c3[nH]c(C(C)(C)C)nc3-c3ccc(F)cc3)nc21	0.191
NC(=O)c1cccc(-c2cc(Nc3ccc(OC(F)(F)F)cc3)ncn2)c1	-1.31
CCCCCCCCc1ccc(CCC(N)(CO)CO)cc1 [Fingolimod (FTY720) HCl]	0.342
c1ccc(NCc2ccc(CNc3ccccn3)cc2)nc1	-0.658
Cc1[nH]c(/C=C2\C(=O)Nc3ccc(S(=O)(=O)Cc4c(Cl)cccc4Cl)cc32)c(C)c1C(=O)N1CCC[C@@H]1CN1CCCC1	-4.53
OC(CNCC(O)C1CCc2cc(F)ccc2O1)C1CCc2cc(F)ccc2O1 (centres undefined) [Nebivolol]	-0.196
Nc1nc(N)c2nc(-c3ccccc3)c(N)nc2n1 [Triamterene]	-0.407
Cc1c(Cl)cccc1Nc1ccccc1C(=O)O [Tolfenamic acid]	-0.187
CCc1cc(Nc2nccc(-c3c(-c4ccc(OC)c(C(=O)Nc5c(F)cccc5F)c4)nc4ccccn34)n2)c(OC)cc1N1CCC(N2CCN(S(C)(=O)=O)CC2)CC1	0.31
COc1ccc([C@]2(C#N)CC[C@@H](C(=O)O)CC2)cc1OC1CCCC1 [Cilomilast]	-0.137
